# Reference: PubChem BioAssay (EPA / NIEHS)
# Results filed as inconclusive are left out. Activity calls are given as the source filed them. Rule for the calls: active = hit-call score of the fitted dose curve at least 0.9, where 1 is the maximum; inconclusive = response in the unintended direction; inactive = score below 0.9.
# Read-out: sulfotransferase (SULT2A), SULT2A1 (gene 6822)
# Experiment: CLD_SULT2A_24hr: CellzDirect (CLD) Gene Expression Assay for sulfotransferase (SULT2A) at 24 hours (AID 2283694);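 for AC50: potency for increased SULT2A1 mRNA level as induction over DMSO baseline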
# Description: CLD_24hr is a cell-based, multiplexed-readout assay that uses hepatocyte, a human liver primary cell, with measurements taken at 24 hours after chemical dosing in a 96-well plate.CLD_SULT2A_24hr is one of 16 assay component(s) measured or calculated from the CLD_24hr assay. It is designed to make measurements of mRNA induction, a form of inducible reporter, as detected with chemiluminescence signals by Quantitative Nuclease Protection Assay (qNPA) technology.Data from the assay component CLD_SULT2A_24hr was analyzed at the endpoint, CLD_SULT2A_24hr, in the positive analysis fitting direction relative to DMSO as the negative control and baseline of activity. Using a type of inducible reporter, gain-of-signal activity can be used to understand changes in the reporter gene as they relate to the gene SULT2A1. Furthermore, this assay endpoint can be referred to as a primary readout. To generalize the intended target to other relatable targets, this assay endpoint is annotated to the transferase intended target family, where subfamily is sulfotransferase.
# Human hepatocyte cultures were treated daily for two consecutive days with fresh dosing solutions containing appropriate concentrations of the 320 ToxCast chemicals (chemical identities were blinded to CellzDirect and other ToxCast collaborators), vehicle control (0.2% DMSO), and positive control inducers as summarized in Table 1. Due to the large number of treatment groups and chemicals examined, the ToxCast chemicals were divided into two groups (spanning two independent cultures of hepatocytes from separate donor preparations (Hu778: ToxCast plates 1 and 2; Hu776: ToxCast plates 3 and 4). Each preparation of human hepatocyte cultures was treated with respective vehicle control, medium only control, set of six positive controls/reference chemicals for the five hepatic receptor pathways, and a subset of eight of the ToxCast chemicals (indoxacarb, pyrithiobac-sodium, norflurazon, cyhalofop-butyl, methomyl, thiram, acetochlor, and propiconazole). These replicate data, coupled with internal replicates designed within the blinded ToxCast chemical library, provided additional data to evaluate interindividual differences between hepatocyte preparations and their potential impact on chemical profiles.Cell morphology and integrity were evaluated using phase-contrast microscopy as an indicator of hepatocyte cell health (Tyson & Green, 1987). Cultures for each treatment group (i.e., media, vehicle [0.2% DMSO], positive control inducers [multiple concentrations], and the ToxCast chemicals [multiple concentrations]) were observed and cell morphology was assessed relative to vehicle control cultures at each harvest time point (0, 6, 24, or 48 h). […] Images were evaluated at the conclusion of the study to assess changes in cell integrity and account for the effects of chemical exposure on uncharacteristic changes in concentration-dependent gene expression profiles. The results from these determinations of apparent cytotoxicity were annotated (yes/no) alongside the corresponding qNPA data for reference.At the conclusion of each treatment period, hepatocyte cultures (96-well) were washed with 1 volume of HBSS, lysed by addition of 25 ul ArrayPlate lysis buffer (HTG, Tucson, AZ), and 70 ul/well of Denaturation Oil, denatured by incubation at 95C for 10 min, and frozen at approximately -70C until analysis by nuclease protection assay (qNPA) (Roberts et al., 2007). For qNPA analysis, cell lysates were thawed at 50C for approximately 30 min, qNPA probes were added, and samples were incubated at 95C for 10 min to begin the detection process by denaturing the target RNA, dissociating the duplexes and secondary structure hybridization. At the conclusion of the hybridization period, S1 nuclease reagent was added to each sample to digest all nonprotected nucleotides at 50C for 60-90 min. […]
Structure (SMILES),outcome,AC50
CCON=C(CC)C1=C(O)CC(c2c(C)cc(C)cc2C)CC1=O (configuration not stated),inactive,
N#CC(CCc1ccc(Cl)cc1)(Cn1cncn1)c1ccccc1 (configuration not stated),inactive,
COC(=O)C=C(C)OP(=O)(OC)OC,inactive,
COC(=O)C(C)Oc1ccc(Oc2ccc(Cl)cc2Cl)cc1 (configuration not stated),inactive,
O=C(O)COc1nc(Cl)c(Cl)cc1Cl,inactive,
N#Cc1cc(Br)c(O)c(Br)c1,inactive,
CCNc1nc(Cl)nc(NCC)n1,inactive,
CCCCC(CC)COC(=O)c1ccccc1C(=O)OCC(CC)CCCC (configuration not stated),inactive,
CCOC(=O)C(Cl)Cc1cc(-n2nc(C)n(C(F)F)c2=O)c(F)cc1Cl (configuration not stated),inactive,
COc1nc(C)nc(NC(=O)NS(=O)(=O)c2ccccc2Cl)n1,inactive,
Cc1ccc(-c2c(Cl)nc(C#N)n2S(=O)(=O)N(C)C)cc1,inactive,
C#CCOS(=O)OC1CCCCC1Oc1ccc(C(C)(C)C)cc1 (configuration not stated),inactive,
CCNc1nc(Cl)nc(NC(C)C)n1,inactive,
COc1cnc(OC)n2nc(NS(=O)(=O)c3c(OCC(F)F)cccc3C(F)(F)F)nc12,inactive,
CCOC(=O)CC(SP(=S)(OC)OC)C(=O)OCC (configuration not stated),inactive,
CCc1nn(C)c(C(=O)NCc2ccc(C(C)(C)C)cc2)c1Cl,,3.71 µM (active)
CCCN(CCC)c1c([N+](=O)[O-])cc(S(N)(=O)=O)cc1[N+](=O)[O-],,20 µM (active)
N#Cc1nn(-c2c(Cl)cc(C(F)(F)F)cc2Cl)c(N)c1S(=O)C(F)(F)F (configuration not stated),,2.43 µM (active)
CCCCOC(=O)c1ccccc1C(=O)OCCCC,inactive,

Structure (SMILES),outcome,AC50
CCCC1COC(Cn2cncn2)(c2ccc(Cl)cc2Cl)O1 (configuration not stated),inactive,
CNC(=S)S,inactive,
CCOP(=S)(OCC)SCn1c(=O)oc2cc(Cl)ccc21,inactive,
COC(=O)c1ccccc1C(=O)OC,inactive,
CC(C)Oc1cc(-n2nc(C(C)(C)C)oc2=O)c(Cl)cc1Cl,inactive,
C=CCC1=C(C)[C@@H](OC(=O)[C@@H]2[C@@H](C=C(C)C)C2(C)C)CC1=O,inactive,
CC(C)(C)c1ccc(CSc2cnn(C(C)(C)C)c(=O)c2Cl)cc1,,20 µM (active)
COP(=S)(OC)Oc1nc(Cl)c(Cl)cc1Cl,inactive,
CCCCNC(=O)OCC#CI,inactive,
CO/C=C(/C(=O)OC)c1ccccc1Oc1cc(Oc2ccccc2C#N)ncn1,inactive,
COc1ccc(C(c2ccc(OC)cc2)C(Cl)(Cl)Cl)cc1,inactive,
CC1COC(Cn2cncn2)(c2ccc(Oc3ccc(Cl)cc3)cc2Cl)O1 (configuration not stated),inactive,
O=C(O)c1nc(Cl)ccc1Cl,inactive,
CCOc1cc(Oc2ccc(C(F)(F)F)cc2Cl)ccc1[N+](=O)[O-],inactive,
C=CC1(C)OC(=O)N(c2cc(Cl)cc(Cl)c2)C1=O (configuration not stated),inactive,
COC(=O)N(OC)c1ccccc1COc1ccn(-c2ccc(Cl)cc2)n1,inactive,
OC(c1ccc(Cl)cc1)(c1cncnc1)c1ccccc1Cl (configuration not stated),inactive,
COc1nc(C)nc(NC(=O)NS(=O)(=O)c2ccccc2CCC(F)(F)F)n1,inactive,
